According to PubChem BioAssay AID1671190 (National Center for Advancing Translational Sciences (NCATS), 2021):
The whole screen tested about 580,000 compounds, of which about 6,100 (1.1%) were called active. Another 15% or so got no clear call; they are omitted. What follows is part of a selection rich in actives, with near analogues and random picks from the rest. A number with no mark means an inactive call. The call rests on the fitted dose curve; in most records, active means well fitted inhibition curve with a large enough effect; inconclusive means small, poorly fitted or top-dose-only effect, or another doubt; inactive means no such curve, though single readings can be large or run the other way.

The compounds below were run against Polyunsaturated fatty acid lipoxygenase ALOX12 (Homo sapiens) (UniProt P18054) (assay: Primary qHTS assay for inhibitors of human arachidonate 12S-lipoxygenase (ALOX12): Round 2). Conditions: purified 12hLO, xylenol orange hydroperoxide absorbance; series mostly up to 108 µM; activity change, negative = inhibition: at the top concentration.
Procedure, shortened: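 Purified human 12hLO (150 nM final) in 25 mM Hepes, 0.01% Triton X-100, pH 7.0 was preincubated 15 min at room temperature with compound. Then 40 uM arachidonic acid was added, 30 min. Hydroperoxide was read by Fe-XO absorbance ratio 573/405 nm.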
On the % scale 0 is the no-effect control and ±100 the full control effect; potency means the concentration at half of the fitted maximal effect.

Chain of Polyunsaturated fatty acid lipoxygenase ALOX12 (Homo sapiens) (P18054 whole entry, looked up): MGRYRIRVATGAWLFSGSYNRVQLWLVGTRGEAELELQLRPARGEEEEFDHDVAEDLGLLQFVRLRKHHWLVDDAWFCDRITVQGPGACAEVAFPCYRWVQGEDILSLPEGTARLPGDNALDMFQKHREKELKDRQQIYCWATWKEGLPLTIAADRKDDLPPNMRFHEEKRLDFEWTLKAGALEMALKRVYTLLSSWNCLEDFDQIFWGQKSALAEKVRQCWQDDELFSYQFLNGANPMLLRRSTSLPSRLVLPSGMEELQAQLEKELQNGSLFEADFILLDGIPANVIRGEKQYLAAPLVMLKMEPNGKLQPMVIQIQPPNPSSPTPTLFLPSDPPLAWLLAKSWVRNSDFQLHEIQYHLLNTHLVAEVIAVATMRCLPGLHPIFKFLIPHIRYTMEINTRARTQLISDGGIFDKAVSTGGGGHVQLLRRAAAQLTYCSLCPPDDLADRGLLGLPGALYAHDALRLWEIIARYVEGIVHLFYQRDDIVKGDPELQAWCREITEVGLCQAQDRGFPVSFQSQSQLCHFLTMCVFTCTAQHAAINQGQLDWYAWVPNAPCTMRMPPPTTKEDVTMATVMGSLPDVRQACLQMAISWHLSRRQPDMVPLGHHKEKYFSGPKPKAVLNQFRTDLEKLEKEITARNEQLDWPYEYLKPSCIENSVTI

Row | Structure (SMILES) | activity change, negative = inhibition | Potency
1 | COc1ccccc1Oc1coc2cc(OCc3ccc(Cl)cc3)ccc2c1=O | -11% | 
2 | CCCCC(=O)Nc1ccccc1C(C)CC (stereo not given) | 2.54% | 
3 | CC(C)N(C(=O)Cn1c(CN2CCOCC2)nc2ccccc21)c1ccccc1 | 11.2% | 
4 | COc1ccc2cc(/C=C(/CC(=O)O)c3nc4ccccc4s3)ccc2c1 | -87.4% | 
5 | Cc1nc(-c2ccc(OC(F)(F)F)cc2)sc1C(=O)N1CCCC1 | -4.28% | 
6 | S=c1[nH]nc(-c2cc(-c3ccsc3)n[nH]2)n1-c1ccccc1 |  | 15.8 µM (active)
7 | COC(=O)CNC(=O)c1cccc(C(F)(F)F)c1 | 5.28% | 
8 | O=C(COc1ccc2c(c1)CCC2)N(Cc1nc2ccccc2c(=O)[nH]1)CC1CCCO1 (stereo not given) |  | inactive
9 | CCCOC(=O)c1cc(NC(=O)c2cc(Cl)c(OC)c(Cl)c2)ccc1N1CCOCC1 |  | 5.62 µM (active)
10 | O=C(CCc1ncc(-c2ccccc2)o1)Nc1nc2ccccc2s1 | -24.4% | 
11 | O=C(NN=CC=Cc1ccccc1)C(O)C(O)C(=O)NN=CC=Cc1ccccc1 (stereo not given) | -0.942% | 
12 | Cc1ccc(C)c(OCc2ccc(-c3nc(C#N)c(NC(C)C)o3)o2)c1 | -14.7% | 
13 | O=C(Nc1ccc(N2CCOCC2)c(Cl)c1)c1ccc2c3c(cccc13)CC2 | -15.8% | 
14 | O=C(Nc1ccccc1F)N1CC2CCC(C1)N2Cc1ccc(-c2cccnc2)cc1 | 0.675% [at 6.33 µM] | 
15 | Cc1ccc(NC(NC(=O)c2cccc(C)c2)C(Cl)(Cl)Cl)cc1 (stereo not given) | 9.95% | 
16 | O=CN1CCN(C(=O)CCC(=O)O)CC1 | 1.54% | 
17 | CCc1nc2ccc(C(=O)NCc3ccc(OC)cc3)cn2c1N(CC)Cc1cccc(Br)c1 | -13.1% | 
18 | CCOc1ccc(C(C)NC(=O)Cn2c(=O)c3c(ncn3C)n(C)c2=O)cc1 (stereo not given) | 4.67% | 
19 | Cc1csc(NC(=S)Nc2cccc(Cl)c2)n1 |  | 8.91 µM (active)
20 | COc1cc(C2C(C(=O)c3ccco3)=C(O)C(=O)N2c2cc(C)on2)ccc1OCc1ccccc1 (stereo not given) | -24.9% | 
21 | Cc1ccc(NC(=O)c2cccc(CS(C)=O)c2)c(C)c1 (stereo not given) | 1.34% | 
22 | Cn1cc(CN2CCOC[C@H](Oc3ccc(S(C)(=O)=O)cc3)C2)c2ccccc21 | -0.899% [at 176 µM] | 
23 | CC(=O)Oc1cccc(N2C(=O)CC(Nc3ccc(N4CCOCC4)cc3)C2=O)c1 (stereo not given) |  | 35.5 µM (active)
24 | CCC(Oc1ccc(Br)cc1)C(=O)O (stereo not given) | -20.7% | 
25 | COc1ccc(C(=O)NC[C@@H]2C=C(C)[C@H](Cc3nnc(-c4cncn4C)o3)C[C@H]2C(C)C)cc1 | 5.16% | 
26 | CC(=O)c1sc(N2C(=O)c3oc4ccccc4c(=O)c3C2c2ccc(C)cc2)nc1C (stereo not given) | 15.6% | 
27 | O=S1(=O)CC(N2CCN(CCO)CC2)CN1Cc1cn(Cc2ccc(Cl)cc2)nn1 (stereo not given) |  | 25.1 µM (active)
28 | O=C(CN1C(=O)CC2(CCCCC2)C1=O)c1c[nH]c2ccccc12 | 24.3% | 
29 | COc1ccc(C(=O)NCC[N+](C)(C)C)cc1 |  | 39.8 µM (active)
30 | Cc1oc(-c2ccc(OC(C)C)cc2)nc1CSc1nc2c(c(=O)[nH]1)CCC2 | -5.3% | 
